# Screening results from PubChem BioAssay.
# In the library only some 2.2% were active in any assay of this set; here they are far more common.
# BaF3 tox – counter-screen for JAK2V617F inhibitors: parental Ba/F3 viability inhibitors | inhibition, % at 5.6 µM | CellTiter-Glo ATP luminescence | 1.1% of 220,000 active;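 active = inhibition above a per-campaign cutoff, the mean inhibition of all tested compounds plus 3 SD, cut at about 27% in these data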;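 also: 0% = DMSO wells and 100% = JAK Inhibitor I control wells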
# IEC-6 tox-1 – counter-screen for KLF5 inhibitors: cytotoxicity in IEC-6 cells; IEC-6 cytotoxicity, luminescence viability; inhibition, % at 5 µM; 0.78% of 290,000 active; AID 1825;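 also: 0% = plate median of test compound wells and 100% = cytotoxic reference compound wells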
# APP 5UTR inh – APP translation inhibition. SH-SY5Y APP 5'UTR-luciferase reporter, luminescence. inhibition, % at 2 µM. 0.82% of 190,000 active. AID 1285;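 active = inhibition above a set limit, derived from the sample mean plus 3 SD, cut at about 45% in these data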
# Ba/F3 V617F tox – lowers viability of Ba/F3 cells expressing EpoR and JAK2V617F; ATP luminescence; inhibition, % at 5.6 µM; 1.1% of 220,000 active;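 active = inhibition above the campaign mean plus 3 SD over all tested compounds, cut at about 24% in these data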;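 also: cytokine-independent growth of Ba/F3 cells driven by EpoR plus mutant JAK2; 0% = DMSO-treated cells and 100% = JAK inhibitor I control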
# KLF5 inhibitor – inhibitors of KLF5 expression | inhibition, % at 5 µM | AID 1700 | 0.23% of 290,000 active | DLD-1 KLF5 promoter-luciferase reporter, luminescence;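 active = inhibition above a per-plate limit of that plate's mean compound inhibition plus 3 SD, cut at about 60% in these data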;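 also: 0% = DMSO wells and 100% = LY294002 at 200 µM; higher means less KLF5 promoter-driven luciferase light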
# aSyn UTR inh – 5' untranslated region of α-synuclein, MLPCN primary screen | inhibition, % (tested at 7.5 µM) | alpha-synuclein 5'UTR reporter, inhibitor activity | 0.82% of 300,000 active | AID 1813; in the data active = inhibition above about 60%;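 also: H4 neuroglioblastoma cells stably carrying SNCA 5'UTR luciferase fusion; 0% = DMSO wells and 100% = positive control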
# KLF5 confirm – KLF5 inhibition, confirmation assay. 79% of 610 active. inhibition, % at 4 µM. DLD-1 KLF5 promoter firefly luciferase reporter, luminescence. shares compounds with KLF5 inhibitor;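 active = inhibition above a set limit taken from the earlier primary screen, cut at about 63% in these data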;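 also: 0% = DMSO wells and 100% = LY294002 at 200 µM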
# IEC-6 tox-2 – counter-screen for KLF5 inhibitors: cytotoxicity in rat IEC-6 cells. shares compounds with KLF5 inhibitor. IEC-6 rat intestinal cells, viability luminescence. inhibition, % at 4 µM. 56% of 610 active. AID 1905; in the data active = inhibition above about 23%;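 also: cells exposed to compounds for 48 hours before viability read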
# IEC-6 tox confirm – IEC-6 cytotoxicity, confirmation assay; shares compounds with IEC-6 tox-1; IEC-6 rat intestinal epithelial viability, luminescence; inhibition, % at 5 µM; 63% of 1,900 active;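 also: 0% = vehicle and 100% = reference cytotoxic drug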
# Starred values were filed as active, the others as inactive; . = no result given. Rule as the data show it, unless noted: active = inhibition above about 22%; inactive = the rest.
SMILES,BaF3 tox,IEC-6 tox-1,APP 5UTR inh,Ba/F3 V617F tox,KLF5 inhibitor,aSyn UTR inh,KLF5 confirm,IEC-6 tox-2,IEC-6 tox confirm
CCOc1ccc(NC(=S)N2CCN(S(=O)(=O)c3ccccc3)CC2)cc1,.,-4,.,.,-38,.,.,.,.
O=c1cc(-c2cccc(F)c2)[nH]c2ccccc12,78*,86*,94*,78*,75*,87*,85*,60*,57*
O=C(CN(c1cccc(Br)c1)S(=O)(=O)c1ccccc1)N/N=C/c1cc([N+](=O)[O-])ccc1O,.,.,.,.,.,34,.,.,.
Cn1cccc1-c1cc(C(=O)N/N=C/c2cc(Br)ccc2O)[nH]n1,.,12,.,.,65*,71*,79*,-2,.
CC(C)c1c(C(=O)N/N=C/C=C/c2ccccc2)nnn1-c1nonc1N,.,0,.,.,-5,-13,.,.,.
CN=c1scc(-c2ccccc2F)n1/N=C/c1ccc[nH]1,9,-5,55*,5,94*,83*,106*,2,.
COc1cc(C2=NOC(C(=O)NCc3ccc(F)cc3)C2)cc(OC)c1OC (stereo not given),78*,86*,95*,79*,73*,77*,85*,65*,55*
CCn1c2ccccc2c2cc(Nc3cc(C)nc4ncnn34)ccc21,86*,94*,96*,84*,75*,82*,82*,72*,72*
COc1ccccc1NC(=S)N1CCN(c2ccccc2F)CC1,.,-4,.,.,-26,-6,.,.,.
CC(=O)NC(c1cccc([N+](=O)[O-])c1)c1ccc2cccnc2c1O (stereo not given),.,94*,.,.,62*,123*,96*,80*,77*
COc1ccc2[nH]c(C(=O)N/N=C/c3ccc(OC)c(O)c3)cc2c1,.,30*,.,.,65*,-31,69*,2,10
Cc1ccc(NC(=O)n2ncc3c(C)cccc32)cc1F,.,6,.,.,83*,-71,85*,5,.
CC(C)CN(C(=O)c1ccc(-n2cncn2)c([N+](=O)[O-])c1)C1CCS(=O)(=O)C1 (stereo not given),.,.,.,.,.,-10,.,.,.
COc1ccc(CCC(N)=O)cc1OC,9,2,1,2,70*,10,-5,-10,.
CCC1CCCCN1C(=O)c1sc2ncnc(N(CC)CC)c2c1C (stereo not given),1,2,-14,2,-1,4,.,.,.
CC(NC(=O)c1ccccc1)c1nnc(SCC(=O)NC2CCCC2)n1C (stereo not given),.,-2,.,.,-22,2,.,.,.
COc1cc(C(=O)N/N=C/C2CC=CCC2)cc(OC)c1OC (stereo not given),79*,90*,93*,83*,64*,108*,-13,-6,0
Cc1c(CC(=O)NCCC(=O)O)c(=O)oc2cc3oc4c(c3cc12)CCCC4,.,0,.,.,-21,8,.,.,.
Nc1c(C(=O)Nc2cccc(C(=O)O)c2)sc2nc3c(cc12)CCCC3,.,0,.,.,84*,77*,90*,-8,.
O=C(N/N=C/c1cc(Cl)c(O)c(Cl)c1)c1cc2c(ccc3ccccc32)o1,.,3,.,.,-50,-21,.,.,.
Cc1cc(C)cc(NC(=O)CCn2c(=O)c3cccn3c3ccccc32)c1,.,40*,.,.,31,-3,.,.,37*
Cc1cccc(C)c1OCC(=O)N/N=C/c1cccnc1,.,4,.,.,-8,-16,.,.,.
COc1cc(C2C(C#N)=C(N)N(N(C)C)C3=C2C(=O)CCC3)ccc1O (stereo not given),.,-2,.,.,-26,7,.,.,.
COc1ccccc1C(=O)Nc1nc2ccccc2[nH]1,.,80*,.,.,101*,100*,105*,58*,69*
CC1CCCCC1NC(=O)CSc1nnc(CC(=O)Nc2ccccc2F)n1C (stereo not given),.,3,.,.,-22,-27,.,.,.
SMILES,BaF3 tox,IEC-6 tox-1,APP 5UTR inh,Ba/F3 V617F tox,KLF5 inhibitor,aSyn UTR inh,KLF5 confirm,IEC-6 tox-2,IEC-6 tox confirm
COc1ccc(-n2c(N)c(C(=O)Nc3c(C)n(C)n(-c4ccccc4)c3=O)c3nc4ccccc4nc32)cc1,4,-6,.,-4,-3,19,.,.,.
CCOCCOC(=O)c1[nH]c2c(c1C)C(=O)CC(c1ccccc1)C2 (stereo not given),.,91*,.,.,78*,41,87*,66*,76*
Cc1ccc(-c2cnc(C3CC3)o2)cc1S(=O)(=O)Nc1ccccc1,.,38*,.,.,17,51,.,.,47*
COc1ccc(CCNC(=O)CCNC(=O)c2ccc([N+](=O)[O-])cc2)cc1,.,4,.,.,-6,-9,.,.,.
CCN(CC)CCNC(=O)CNC(=O)c1nn(-c2ccc(OC)c(OC)c2)c(=O)c2ccccc12,.,-6,.,.,-19,11,.,.,.
CN1CCN(c2ccc(-c3ccc4ccccc4n3)cc2)CC1,11,8,51*,14,99*,112*,104*,-6,.
CSc1ccc(/C=C(/NC(=O)c2ccc(C)cc2)C(=O)Nc2cccc(C)c2)cc1,3,-1,-20,2,-20,22,.,.,.
COCCOC(=O)c1[nH]c2c(c1C)C(=O)CC(c1cccs1)C2 (stereo not given),75*,79*,85*,74*,71*,64*,73*,59*,55*
O=c1cc(-c2ccccc2)[nH]c2ccccc12,79*,84*,94*,82*,65*,68*,83*,57*,.
COc1cc2c(c(OC)c1OC)-c1ccc(N(C)CC(OC)OC)c(=O)cc1[C@@H](NC(C)=O)CC2,.,92*,.,.,86*,84*,86*,61*,66*
COc1ccc(Cl)cc1S(=O)(=O)N1CCN=C1Cc1ccccc1,.,-4,.,.,-23,21,.,.,.
Cc1cc(-c2ccccc2)n(-c2cc(N/N=C/c3ccccc3O)ncn2)n1,76*,3,96*,69*,70*,.,88*,-6,.
CCOc1ccc(OCC)c(NC(=O)C2CCN(c3cnccn3)CC2)c1,.,-6,.,.,-18,1,.,.,.
Cc1ccc(S(=O)(=O)Nc2c(C)nc3nc(C)[nH]n3c2=O)c(C)c1,.,-1,.,.,-21,-6,.,.,.
CC(=O)c1ccccc1OCCCN1CCCCC1,1,-3,22,3,-10,-5,.,.,.
C#CCn1cc(Cl)cc(C(=O)Nc2ccccc2)c1=O,.,-4,.,.,-20,-28,.,.,.
NS(=O)(=O)c1ccc(N=Nc2ccc(O)c3ncccc23)cc1,.,46*,.,.,80*,64*,74*,3,4
